Source: PubChem BioAssay (NCATS)
Results filed as inconclusive are left out. A call without a number means that no potency is given here. Unmarked numbers belong to inactive results. Active and inactive are the calls of the source. Calls follow the shape of the dose curve; as a rule, active = well fitted cell-killing curve with a large enough effect; inconclusive = small, poorly fitted or top-dose-only effect, or effect the other way; inactive = no such curve, though single readings can be large or run the other way.

Columns and labels:
[1] = Viability qHTS for spleen associated tyrosine kinase inhibitor (SYKi) naive MV4-11 cells (AID 1963823); conditions: MV4-11 AML viability, CellTiter-Glo luminescence, 72 h; series mostly up to 45 µM; also: nearly all actives have a fitted effect of over 40% in size
Procedure, shortened: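 In this viability screen, compounds acted on SYK inhibitor naive MV4-11 cells for three days (72 hr, 37 C). Remaining viable cells were measured by CellTiter-Glo luminescence following a 10 min room-temperature development.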

[2] = Viability qHTS for spleen associated tyrosine kinase inhibitor (SYKi) drug resistant MV4-11 cells (AID 1963824); conditions: SYKi-resistant MV4-11 viability, CellTiter-Glo, 72 h; series mostly up to 45 µM; also: nearly all actives have a fitted effect of over 35% in size
Procedure, shortened: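 CellTiter-Glo luminescence, read 10 min after reagent addition, reports viability after a 72 hr compound exposure. Cells are an MV4-11 line made resistant to SYK inhibition, seeded at 500 per well onto compound-containing plates.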
Potency is read from the fitted curve at half-maximal effect.

Compound	Potency [1]	Potency [2]	viability (% of control) [1]	viability, % of control [2]
CC(=O)C1(C)CCC2C3C=C(C)C4=CC(=O)CCC4(C)C3CCC21C (configuration not stated)	5.8 µM (active)	7.31 µM (active)	–	–
CC1(CO)CCCC2(C)C1C(OC(=O)c1ccccc1)CC1C(=O)OCC12O (configuration not stated)	inactive	inactive	–	–
CN[C@@H]1[C@@H](O)[C@@H](O[C@@H]2[C@@H](O)[C@H](O[C@H]3O[C@@H]([C@@H](C)NC)CC[C@H]3N)[C@@H](N)C[C@H]2N)OC[C@]1(C)O	inactive	inactive	–	–
C/C=C/C=C/C(O)=C1\C(O)=C(C)C(=O)[C@@]2(C)OC(=O)[C@@](C)(NC(=O)/C=C/C(=O)O)[C@@H]12	inactive	inactive	–	–
CCCCC1CCN(CCCC(=O)c2ccccc2C)CC1	16.4 µM (active)	13 µM (active)	–	–
CC1CC[C@]2(C(=O)O)CC[C@]3(C(=O)O)C(=CCC4[C@@]5(C)CC[C@H](OC6OC(C)C(O)C(OC7OC(CO)C(O)C(O)C7O)C6O)C(C)(C)C5CC[C@]43C)C2C1C (some centres not stated)	inactive	inactive	–	–
C=C1C[C@H](O)[C@@H](O)[C@@]2(C)C1[C@@H](O)[C@H]1OC(=O)C3[C@@H](C)[C@@H](O)[C@H](O)C2[C@]31C (some centres not stated)	inactive	inactive	–	–
COc1cc(O)cc(C)c1C(=O)O[C@H]1[C@@H](O)[C@@H](n2ccc(=O)[nH]c2=O)O[C@@H]1CO	inactive	inactive	–	–
COc1c2c(c(C)c3c1C(=O)OC3)OC1(C)CC(O)C34OC(OC)(CCC3(C)C1C2)OC4(C)CO (configuration not stated)	inactive	inactive	–	–
CC(=O)O[C@@H](C[C@@H]1C=C(C)C(=O)O1)[C@H](C)[C@H]1CCC2[C@@]3(C)CC[C@H](O[C@@H]4O[C@H](CO)[C@@H](O)[C@H](O)[C@H]4O[C@@H]4O[C@@H](C)[C@H](O)[C@@H](O)[C@H]4O)C(C)(C)C3CC[C@@]2(C)[C@@]12COC(=O)C2 (some centres not stated)	–	–	81.6% [at 9.25 µM]	89.9% [at 9.25 µM]
CCC(C)C(=O)O[C@@H]1[C@@H](O)[C@@H](O[C@H]2O[C@H](CO)[C@@H](O)[C@H](O)[C@H]2O)O[C@H](CO)[C@H]1O (some centres not stated)	inactive	inactive	–	–
Oc1cccc(-c2nc(N3CCOCC3)c3sccc3n2)c1	0.82 µM (active)	2.06 µM (active)	–	–
CC1(C)[C@@H](O)CC[C@]2(C)[C@H]3CC=C4[C@@H]5C[C@](C)(C(=O)O)CC[C@]5(C)CC[C@@]4(C)[C@]3(C)CC[C@@H]12	inactive	inactive	–	–
CC(=O)C1=CCC2C3CCC4CC(O[C@@H]5O[C@H](CO)[C@@H](O[C@@H]6O[C@@H](C)[C@H](O)[C@@H](O)[C@H]6O)[C@H](O)[C@H]5O[C@@H]5O[C@H](CO)[C@@H](O)[C@H](O)[C@H]5O)CCC4(C)C3CCC12C (some centres not stated)	inactive	inactive	–	–
COc1ccc2cc(-c3cc(-c4cc(Cl)cc(Cl)c4)nn3C(C)c3ccc(C(=O)NCCC(=O)O)cc3)ccc2c1 (configuration not stated)	23.1 µM (active)	25.9 µM (active)	–	–
C=C1CC[C@H](O)CC1=C/C=C1\CCC[C@]2(C)[C@@H]([C@H](C)/C=C/[C@H](C)C(C)C)CC[C@@H]12	8.2 µM (active)	9.2 µM (active)	–	–
Cc1cc2c(c(=O)o1)C=C1CC[C@H]([C@H](C)Cn3cnc(=N)c4[nH]cnc43)C[C@@H]1O2	inactive	inactive	–	–
C=C1C(=O)OC2CC(C)C(CCC(C)=O)=CCC12 (configuration not stated)	8.2 µM (active)	5.17 µM (active)	–	–
CNc1cccc(CCOc2ccc3c(c2)CN(CC(F)(F)F)C(=O)[C@H](CC(=O)O)C3)n1	inactive	inactive	–	–

Compound	Potency [1]	Potency [2]	viability (% of control) [1]	viability, % of control [2]
CC1(C)CC[C@]23CO[C@@]4(CCC5[C@@]6(C)CC[C@H](O[C@@H]7OC[C@H](O[C@@H]8O[C@H](CO)[C@@H](O)[C@H](O)[C@H]8O[C@@H]8OC[C@@H](O)[C@H](O)[C@H]8O)[C@H](O)[C@H]7O)[C@@](C)(CO)C6CC[C@@]5(C)[C@]4(C)CC2=O)[C@@H]3C1 (some centres not stated)	3.1 µM (active)	4.91 µM (active)	–	–
COc1cc(N2CCOCC2)ccc1Nc1ncc(F)c(Nc2ccccc2NS(C)(=O)=O)n1	1.64 µM (active)	2.59 µM (active)	–	–
O=C(CCCCCCC(=O)Nc1ccc(C2OC(CSc3nc(-c4ccccc4)c(-c4ccccc4)o3)CC(c3ccc(CO)cc3)O2)cc1)NO (configuration not stated)	7.31 µM (active)	9.2 µM (active)	–	–
C/C(=C\CO[C@@H]1O[C@H](CO[C@H]2OC[C@](O)(CO)[C@H]2O)[C@@H](O)[C@H](O)[C@H]1O)C(C)(C)O	inactive	inactive	–	–
O=C1NC(=O)C(c2c[nH]c3ccccc23)=C1c1c[nH]c2ccccc12	1.86 µM (active)	1.16 µM (active)	–	–
COC(=O)C1=CO[C@@H](O[C@@H]2O[C@H](CO)[C@@H](O)[C@H](O)[C@H]2O)[C@@H]2[C@@H](C(=O)OC)[C@@H](O)C(O)[C@H]12 (some centres not stated)	inactive	inactive	–	–
COC(=O)C1=CO[C@@H](O[C@@H]2O[C@H](CO)[C@@H](O)[C@H](O)[C@H]2O)C2C1CC(O)C2C (some centres not stated)	inactive	inactive	–	–
COC(=O)C1=COC(OC2OC(CO)C(O)C(O)C2O)C2C(C)C(OC(=O)/C=C/c3ccc(O)cc3)C(O)C12 (configuration not stated)	inactive	inactive	–	–
NC(=O)c1cnc(NCCc2ccc(O)c(Cl)c2)nc1NCc1ccccc1	0.0231 µM (active)	0.0259 µM (active)	–	–
Cc1cncc2cccc(S(=O)(=O)N3CCCNC[C@@H]3C)c12	3.66 µM (active)	9.2 µM (active)	–	–
COC1=CC(=O)O/C1=C(/OC)[C@@H]1O[C@H]1c1ccccc1	23.1 µM (active)	10.3 µM (active)	–	–
CC1CCC23COC(=O)C2=CC(O)CC3C1(C)CCC1=CC(=O)OC1O (configuration not stated)	inactive	inactive	–	–
Cc1cccc(/C=N/Nc2cc(N3CCOCC3)n3nc(-c4ccncc4)cc3n2)c1	1.03 µM (active)	0.291 µM (active)	–	–
CCc1nn(CCO)c(CC)c1Oc1cc(C#N)cc(C#N)c1	inactive	inactive	–	–
CC(C)(O)c1ccc2c(c1)C(=O)CC1[C@](C)(CO)CCC[C@]21C (some centres not stated)	inactive	inactive	–	–
COc1ccc2c3c1O[C@H]1C[C@@H](O)C=C[C@@]31CCN(C)C2	inactive	inactive	–	–
CC(O)(CC(=O)O)CC(=O)O[C@@H]1[C@@H](O)[C@H](OCCc2ccccc2)O[C@H](CO)[C@H]1O (some centres not stated)	inactive	inactive	–	–
CC(=O)N1CCc2ccc(O)c(OC3OC(COC4OCC(O)(CO)C4O)C(O)C(O)C3O)c2C1Cc1ccc(O)cc1 (configuration not stated)	inactive	inactive	–	–
CC(C)OC(=O)OCOP(=O)(COC(C)Cn1cnc2c(N)ncnc21)OCOC(=O)OC(C)C (configuration not stated)	2.31 µM (active)	2.06 µM (active)	–	–

Compound	Potency [1]	Potency [2]	viability (% of control) [1]	viability, % of control [2]
C/C(=C\CCC(C)CCO)C(=O)OC1(C)CCC2C(C(=O)O)=COC(OC3OC(CO)C(O)C(O)C3O)C21 (configuration not stated)	inactive	inactive	–	–
C=C1CC[C@@H]2[C@](C)(CO)[C@H](O)CC[C@@]2(C)[C@@H]1C/C=C1/C(=O)OC[C@@H]1O	4.53 µM (active)	3.21 µM (active)	–	–
CC1=CC[C@]2(C(=O)O[C@@H]3O[C@H](CO[C@@H]4O[C@H](CO)[C@@H](O[C@@H]5O[C@@H](C)[C@H](O)[C@@H](O)[C@H]5O)[C@H](O)[C@H]4O)[C@@H](O)[C@H](O)[C@H]3O)CC[C@]3(C)C(CCC4[C@@]5(C)C[C@@H](O)[C@H](O)[C@@](C)(CO)C5CC[C@]43C)C2C1C (some centres not stated)	–	–	78.2% [at 9.25 µM]	86.5% [at 9.25 µM]
Nc1nc(N)c2nc(-c3cccc(O)c3)cnc2n1	1.84 µM (active)	2.06 µM (active)	–	–
CC(=O)/C=C/[C@H]1[C@](C)(O)[C@@H](O)[C@H](OC(C)=O)C2C(C)(C)CCC[C@@]21C (some centres not stated)	inactive	inactive	–	–
COc1cc(CO)ccc1O[C@@H]1O[C@H](CO)[C@@H](O)[C@H](O)[C@H]1O	inactive	inactive	–	–
CC1(C)CCC(C)(C)c2cc([C@@H](O)C(=O)Nc3ccc(C(=O)O)cc3F)ccc21	4.11 µM (active)	5.17 µM (active)	–	–
C/C=C(\C)C(=O)OC[C@H]1O[C@@H](O[C@H]2[C@@H](O[C@H]3O[C@H](CO)[C@@H](O)[C@H](O)[C@H]3O[C@@H]3O[C@H](CO)[C@@H](O)[C@H](O)[C@H]3O)O[C@H](COC(=O)/C(C)=C/C)[C@@H](O)[C@@H]2O)[C@H](O)[C@@H](O)[C@@H]1O	–	–	81.8% [at 9.25 µM]	79.8% [at 9.25 µM]
CC1=C2C(=O)C=C(CO)[C@@H]2[C@H]2OC(=O)[C@H](C)[C@@H]2[C@@H](O)C1	inactive	inactive	–	–
O=c1ccn(C2OC(CO)C(O)C2O)c(=O)[nH]1 (configuration not stated)	inactive	2.06 µM (active)	–	–
COc1cc2ncnc(N3CCC(Oc4cnc5ccccc5n4)C3)c2cc1OC (configuration not stated)	0.58 µM (active)	0.411 µM (active)	–	–
COc1ccc(OC(=O)N(CC(=O)O)Cc2ccc(OCCc3nc(-c4ccccc4)oc3C)cc2)cc1	inactive	inactive	–	–
Nc1nonc1-c1nc2cnccc2n1C1CCCCC1	0.517 µM (active)	0.731 µM (active)	–	–
C=C1C[C@]23C[C@H]1CC[C@H]2[C@@]12C=C[C@H](O)[C@@](C)(C(=O)O1)[C@H]2[C@@H]3C(=O)O	inactive	inactive	–	–
C/C1=C\C[C@H](O[C@@H]2O[C@H](CO)[C@@H](O)[C@H](O)[C@H]2O)/C(C)=C/[C@H]2OC(=O)[C@H](C)[C@@H]2CC1	inactive	inactive	–	–
CCCc1c(C(C)C)nc(C(C)C)c([C@@H](C)O)c1-c1ccc(F)cc1O	9.2 µM (active)	8.2 µM (active)	–	–
CC(/C=C/C1(O)C(C)(C)CC(O)CC1(C)O)OC1OC(CO)C(O)C(O)C1O (configuration not stated)	inactive	inactive	–	–
CC1(C)C[C@H]2C=C(C=O)[C@]3(C(=O)O)C[C@]3(C)[C@H]2C1	inactive	inactive	–	–
